D2 antag = HTS Assay for Allosteric Antagonists of the Human D2 Dopamine Receptor: Primary Screen for Antagonists. D(2) dopamine receptor (Homo sapiens), P14416. 340,000 tested, 2% active. HEK293 TREx D2 cells, calcium flux, dopamine EC80. inhibition, % at 10 µM; in the data active = inhibition above about 30%; inactive = below that, where a call was filed; note: 0% is about no effect
Target sequence (P14416 whole entry, looked up): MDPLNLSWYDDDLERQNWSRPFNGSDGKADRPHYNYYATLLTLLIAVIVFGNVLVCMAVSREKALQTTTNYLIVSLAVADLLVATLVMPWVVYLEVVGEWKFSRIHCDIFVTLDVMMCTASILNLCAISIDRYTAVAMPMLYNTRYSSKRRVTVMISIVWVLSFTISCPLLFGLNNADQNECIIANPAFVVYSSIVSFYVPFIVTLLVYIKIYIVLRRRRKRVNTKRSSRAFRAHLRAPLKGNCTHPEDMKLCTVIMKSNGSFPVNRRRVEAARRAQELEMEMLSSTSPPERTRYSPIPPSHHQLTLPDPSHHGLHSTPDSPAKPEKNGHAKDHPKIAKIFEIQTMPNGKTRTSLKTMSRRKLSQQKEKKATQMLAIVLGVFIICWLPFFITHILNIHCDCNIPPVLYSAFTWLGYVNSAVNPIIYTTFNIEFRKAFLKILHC
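In this primary screen, negative modulation is detected by tracking calcium flux after an EC80 dopamine challenge in inducible HEK293 T-REx D2 cells preexposed to test compound for 180 s.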
D2 ag-1 = Beta-Arrestin HTS for Positive Allosteric Modulators of the Human D2 Dopamine Receptor: Agonists | DiscoveRx PathHunter D2 beta-arrestin, luminescence, 90 min; 100% = 57 uM dopamine signal | activation, % (test concentration not listed) | 360,000 tested, 0.084% active; in the data active = activation above about 40%
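DiscoveRx PathHunter D2 beta-arrestin cells (2,100/well) attached overnight, then compound-stimulated 90 min at 37 C in HBSS/10 mM HEPES/0.1% Tween-20 buffer; beta-galactosidase complementation read by luminescence after 1 h at ambient temperature. Dopamine 57 uM final (EC100) as control.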
D2 PAM-1 = HTS Assay for Positive Allosteric Modulators of the Human D2 Dopamine Receptor: Primary Screen for Potentiators; HEK293 T-REx D2, calcium flux, EC20 dopamine potentiation; potentiation, % at 10 µM; 340,000 tested, 0.34% active;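 active = potentiation over 3 SD above the plate norm, cut at about 30% in these data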; note: 0% is about no effect
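Using a no-wash calcium dye in inducible, force-coupled HEK293 Trex cells expressing D2, we tracked fluorescence each second for 180 s after compound, then for 180 s after EC20 dopamine to detect augmented signalling.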
D2 ag-2 = HTS Assay for Allosteric Agonists of the Human D2 Dopamine Receptor: Primary Screen for Agonists. HEK293 T-REx D2 cells, calcium flux agonist mode. 340,000 tested, 0.53% active. activation, % at 2 µM. D(2) dopamine receptor (Homo sapiens), P14416;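 active = activation over 3 SD above normal in the single-dose calcium agonist read, cut at about 30% in these data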; note: 0% is about no effect
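Tetracycline-induced HEK293 Trex cells with D2 receptor force-coupled to calcium signaling, plated overnight at 30 C and loaded with no-wash calcium dye. Calcium flux read kinetically for 180 s after compound addition; responses flag agonists.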
D2 PAM-2 = Beta-Arrestin HTS for Positive Allosteric Modulators of the Human D2 Dopamine Receptor: Potentiators; D(2) dopamine receptor (Homo sapiens), P14416; potentiation, % (test concentration not listed); 360,000 tested, 0.23% active; AID 624464, 2012; DiscoveRx D2 beta-arrestin cells, luminescence, 90 min; 100% = 57 uM dopamine signal; in the data active = potentiation above about 50%
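D2 cells co-treated with compound plus 50 nM dopamine (EC20) for 90 min at 37 deg C to detect potentiation. Beta-arrestin recruitment was read as enzyme-fragment luminescence after 1 h at ambient temperature. Full response was set by 57 uM dopamine.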
An asterisk follows results filed as active; . = no result given. Most compounds without a hit are left out; they make up all but 2.4% or so of the library.

SMILES | D2 antag | D2 ag-1 | D2 PAM-1 | D2 ag-2 | D2 PAM-2
Cc1ccc(NC(=O)Cn2c(=O)n(CCC(=O)NCc3ccccc3Cl)c(=O)c3ccccc32)cc1 | . | . | 14 | 0 | .
COc1ccc(F)cc1CN1CCN(c2cc(C)nc3c4c(C)cc(C)nc4nn23)CC1 | -12 | . | -10 | 0 | .
S=C(Nc1cccc(Cl)c1)N1CCN(c2ccccn2)CC1 | -15 | -5 | -11 | 2 | -1
CCC(C)NCCOc1cccc(Br)c1 (stereo not drawn) | 45* | 1 | -17 | -1 | -34
CCCCN1C(N)=NC[C@@H]1Cc1ccc(O)cc1 | -13 | 0 | 8 | 0 | -5
COc1ccc(NC(=O)CN(C)C(=O)c2oc3ccccc3c2C)cc1 | 31* | -1 | -3 | -1 | -3
FC(F)Oc1ccc(NC(=S)NC2CCCCCCC2)cc1 | 33* | -3 | 15 | 2 | 2
COc1cc(-c2cc(NC(C)=O)c3ncc(-c4ccc(F)cc4)n3c2)cc(OC)c1OC | . | 7 | . | . | -2
COc1cccc(CNS(=O)(=O)c2ccc3c(c2)N(C)CCO3)c1 | 39* | -1 | 21 | 0 | 1
COc1cccc(CN2CCC2(C)C(=O)Nc2cccc(Oc3ccccc3)c2)c1F (stereo not drawn) | . | -3 | . | . | -2
COc1ccc(-c2oc3cccnc3c2/C=C/c2ccc(OC)c(OC)c2)cc1 | 30* | -1 | -3 | 1 | 9
CCOc1ccc(CCNC(=O)Cn2c(=O)c3cccn3c3ccc(F)cc32)cc1OCC | . | . | 6 | 0 | .
CC(NC(=O)Cn1cccc1C(=O)c1ccccc1)c1ccc2c(c1)OCCO2 (stereo not drawn) | 9 | -2 | 34* | 0 | -6
CC(OC(=O)CC(C)c1ccccc1)C(=O)Nc1ccc(Cl)cn1 (stereo not drawn) | -3 | -4 | 2 | -2 | -15
CC1(C)Cc2c(c(N3CCOCC3)nc3sc(C#N)c(N)c23)CS1 | 38* | -3 | 14 | 0 | 3
COC(=O)C1=CN(Cc2ccc(OC)cc2)C=C(C(=O)OC)C1c1cc(OC)c(OC)c(OC)c1 | -30 | 6 | -3 | 0 | -4
CC1Cc2ccccc2N1C(=O)CN1CCN(Cc2ccccc2)CC1 (stereo not drawn) | 41* | 0 | -24 | 1 | -14
CCC(Sc1nc2ccccc2c2nc(CCc3c(C)n[nH]c3C)nn12)C(=O)Nc1ccc(OC)cc1 (stereo not drawn) | . | . | -12 | 0 | .
CCN(CC(=O)Nc1cc(Cl)ccc1C)C(=O)COc1ccccc1F | 40* | -3 | 4 | -2 | -28
O=C(Nc1ccnn1C1CCN(CCCc2ccccc2)CC1)c1cccc(F)c1 | 28 | 0 | -2 | 34* | -19
CCc1ccc(C(=O)c2cn(CC(=O)Nc3cc(OC)ccc3OC)c3nc(C)ccc3c2=O)cc1 | . | . | 1 | 2 | .
Cc1cc(=O)oc2cc(OCC(=O)N3CCOCC3)ccc12 | 2 | -6 | 48* | 0 | -9
CCOC(=O)C1CCCN(C(=O)c2cc3c(=O)n4ccccc4nc3s2)C1 (stereo not drawn) | 2 | -5 | 44* | 1 | -30
CC(C)(C)c1ccc(-c2nc(NC(=O)CSc3ncnc4sc5c(c34)CCCC5)ns2)cc1 | . | . | 15 | 0 | .
CCCc1nnc2n1N=C(c1ccc(OC)c(OC)c1)CS2 | 13 | 0 | 89* | 1 | 2
SMILES | D2 antag | D2 ag-1 | D2 PAM-1 | D2 ag-2 | D2 PAM-2
COc1ccc(C(CNC(=O)c2oc3ccccc3c2C)N2CCCC2)cc1 (stereo not drawn) | 76* | -4 | -28 | 1 | -35
CCCCNC(=O)CSc1nc2nc(C)c(Cc3ccccc3C)c(C)n2n1 | . | . | 21 | . | .
COc1ccc(C(C)=O)c(OC(=O)c2ccc(OC)c(OC)c2)c1 | -2 | -3 | 36* | 1 | -4
Cc1ccc(C)c(N2CCN(C(=O)CCc3c(C)nn(-c4ccc(N5CCCC5)nn4)c3C)CC2)c1 | . | . | -4 | 1 | .
Clc1cccc2c1Sc1ccccc1CC2N1CCNCC1 (stereo not drawn) | 66* | -2 | -17 | 2 | -17
O=C(CN1CCN(Cc2ccccc2)CC1)NCCNc1ccc([N+](=O)[O-])cn1 | -8 | -4 | 6 | 1 | -2
CCOc1ccc(-c2nonc2NC(=O)COc2ccccc2)cc1 | . | . | -7 | 0 | .
CCN(CC)CCN(C(=O)c1ccc2c(c1)CCCC2)c1nc2ccc(C)cc2s1 | 46* | 4 | -22 | -1 | -25
Clc1ccc(OCc2nnc(-c3ccccc3Br)o2)cc1 | 36* | -1 | -1 | 0 | 0
O=c1c(N2CCc3ccccc3C2)csc2ccc(Br)cc12 | . | . | 7 | . | .
O=C(Nc1cccc(OCc2cc(=O)n3ccccc3n2)c1)c1ccccc1Br | . | . | -3 | 0 | .
CN(C)CCC1(c2ccccc2)CCN(C)C1=O (stereo not drawn) | . | -4 | . | . | -8
Cc1ccc(-c2nc3cc(N)ccc3o2)cc1Br | -8 | 1 | 4 | 0 | -8
O=C(Nc1cccc(Cl)c1)c1nc[nH]c1C(=O)NCCCCNC(=O)c1[nH]cnc1C(=O)Nc1cccc(Cl)c1 | . | -3 | . | . | -4
Cc1ccc(-c2nn(-c3ccccc3)cc2CNCc2ccccc2)cc1 | 51* | 2 | -38 | 0 | -21
CC1CCN(Cc2c(O)ccc3c(=O)c(-c4cccc(Cl)c4)c(C(F)(F)F)oc23)CC1 | . | . | 4 | 0 | .
COc1ccc(C(OCC(O)CNCCc2ccc(S(N)(=O)=O)cc2)c2ccc(OC)cc2)cc1 (stereo not drawn) | 13 | -3 | 8 | 2 | -11
COc1ccc(CC(=O)NCC2CCCN(Cc3cccc(C(F)(F)F)c3)C2)cc1 (stereo not drawn) | -15 | -3 | 1 | 2 | -31
CC(NS(=O)(=O)c1ccc(OCC(=O)N2CCOCC2)c(Cl)c1)c1ccccc1 (stereo not drawn) | 3 | -1 | -2 | 0 | -4
O=C(OCc1ccccc1)N1CCC2CC1c1ccc(-c3cccc(F)c3)cc12 (stereo not drawn) | . | -5 | . | . | -10
CC(C)(C)c1ccc(-n2ncc3c2CCCC3NC(=O)CCN2CCCC2=O)cc1 (stereo not drawn) | 15 | 6 | 8 | 0 | -12
